Records with an inconclusive call do not appear. Active and inactive are the calls of the source. Unless noted, calls follow the shape of the dose curve; as a rule, active = well fitted cell-killing curve with a large enough effect; inconclusive = small, poorly fitted or top-dose-only effect, or effect the other way; inactive = no such curve, though single readings can be large or run the other way.
Columns and labels:
[1] = Quantitative High-Throughput drug screen in 47 multiple myeloma cell lines against the NCATS MIPE library collection: PCM6_Riken cell viability assay (AID 1919870); also: nearly all actives have a fitted effect of over 30% in size; also: potency is read from the fitted curve at half-maximal effect
Procedure, shortened: (§1)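 qHTS format: cells plated (500/well), pin-dosed with MIPE 4.0 compounds, kept 48 h at 37 °C. Readout was CellTiter-Glo luminescence, median RLU.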

[2] = Quantitative High-Throughput drug screen in 47 multiple myeloma cell lines against the NCATS MIPE library collection: RPMI8226_ATCC cell viability assay (AID 1919871); also: nearly all actives have a fitted effect of over 30% in size; also: potency is read from the fitted curve at half-maximal effect
Procedure, shortened: as §1

[3] = Quantitative High-Throughput drug screen in 47 multiple myeloma cell lines against the NCATS MIPE library collection: KMS11_JCRBsus cell viability assay (AID 1919873); also: nearly all actives have a fitted effect of over 50% in size; also: potency is read from the fitted curve at half-maximal effect
Procedure, shortened: as §1

[4] = Quantitative High-Throughput drug screen in 47 multiple myeloma cell lines against the NCATS MIPE library collection: KMS28BM_JCRB cell viability assay (AID 1919874); also: nearly all actives have a fitted effect of over 35% in size; also: potency is read from the fitted curve at half-maximal effect
Procedure, shortened: as §1

[5] = qHTS drug screen for cell cycle checkpoint inhibitors in PARPi-resistant BRCA-mutant ovarian cancer cell lines. (AID 1963452; calls by dose curve; also: potency is read from the fitted curve at half-maximal effect); settings: PEO1/OlaR viability, CellTiter-Glo luminescence, 96 h; for Z-AUC: stronger effect = lower value
Procedure, shortened: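 PEO1, PEO4 and PEO1/OlaR ovarian cancer cells, 600 per well, exposed 96 h at 37C to a dilution series. Viability read by CellTiter-Glo luminescence, normalized to DMSO and empty wells; activity summarized as Z-AUC.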

[6] = Quantitative High-Throughput drug screen in 47 multiple myeloma cell lines against the NCATS MIPE library collection: OPM2_DSMZ cell viability assay (AID 1919872); also: nearly all actives have a fitted effect of over 30% in size; also: potency is read from the fitted curve at half-maximal effect
Procedure, shortened: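 Approved and investigational drugs from MIPE 4.0 were added by pin tool to 500 cells per well. After 48 hours at 37C, ATP-based CellTiter-Glo luminescence indicated remaining viability.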

[7] = qHTS for identification of novel therapeutic agents for treatment of microphthalmiaassociated transcription factor (MiT) renal cell carcinoma (RCC) (AID 1963991; calls by dose curve; also: potency is read from the fitted curve at half-maximal effect); settings: CellTiter-Glo, 48 h; for z-score: stronger effect = lower value; for Potency: active = Z-AUC below -0.8 in all three lines
Procedure, shortened: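 Three TFE3-fusion RCC cell lines (UOK109, UOK124, UOK145), 500 cells/well, were exposed to the 1912-compound MIPE 4.0 library for 48 hours at 37 C. Viability was read by CellTiter-Glo luminescence, normalised to DMSO (100%) and empty wells (0%), with 11-concentration curve fits.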

[8] = Quantitative High-Throughput drug screen in 47 multiple myeloma cell lines against the NCATS MIPE library collection: PE2_PLB cell viability assay (AID 1919869);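 also: 100% = DMSO-only wells and 0% = cell-free media-only wells; nearly all actives have a fitted effect of over 35% in size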
Procedure, shortened: as §1

[9] = measured here: PEO1 parental Z-AUC
[10] = TFE3-RCC UOK109 viability, measured here: UOK109 Z-AUC
[11] = TFE3-RCC viability, measured here: UOK124 Z-AUC
[12] = TFE3-RCC viability, measured here: UOK145 Z-AUC

## CC#CCn1c(N2CCC[C@@H](N)C2)nc2c1c(=O)n(Cc1nc(C)c3ccccc3n1)c(=O)n2C
[1]
  Potency: inactive
[2]
  Potency: inactive
[3]
  Potency: inactive
[4]
  Potency: inactive
[5]
  Z-AUC: -0.285 (inactive)
[5]; [9]
  Z-AUC: 0.131
[5]; measured here: PEO4 Z-AUC
  Z-AUC: -0.262

## COC(=O)[C@@H]1[C@H]2C[C@H]3c4[nH]c5ccccc5c4CCN3C[C@@H]2CC[C@@H]1O
[5]
  Z-AUC: 0.808 (inactive)
[5]; [9]
  Z-AUC: 0.498
[5]; measured here: PEO4 Z-AUC
  Z-AUC: 0.659

## C[C@@H]1CCN(C(=O)CC#N)C[C@H]1N(C)c1ncnc2[nH]ccc12
[1]
  Potency: inactive
[6]
  Potency: inactive
[7]; [10]
  z-score: -0.116
[7]; [11]
  z-score: 0.39
[7]; [12]
  z-score: -0.115

## Cc1ccccc1C(C(=O)NC1CCCCC1)N(C(=O)Cn1ccnc1C)c1cccc(F)c1 (stereo not drawn)
[8]
  Potency: inactive
[3]
  Potency: inactive
[5]
  Z-AUC: 0.113 (inactive)
[5]; [9]
  Z-AUC: 0.941
[5]; measured here: PEO4 Z-AUC
  Z-AUC: 0.654
[7]; [10]
  z-score: 0.6
[7]; [11]
  z-score: 0.139
[7]; [12]
  z-score: 0.682

## Cc1c[nH]c(C=C2C(=O)Nc3ccccc32)c1CCC(=O)O
[1]
  Potency: 20.9 µM (active)
[2]
  Potency: inactive
[3]
  Potency: 33.2 µM (active)

## CCc1ccc(C=C2SC(=S)NC2=O)cc1
[2]
  Potency: inactive
[6]
  Potency: inactive
[4]
  Potency: inactive
[7]; [10]
  z-score: -0.104
[7]; [11]
  z-score: 0.457
[7]; [12]
  z-score: -0.976

## CC(=O)N[C@@H](CS)C(=O)O
[5]
  Z-AUC: 0.621 (inactive)
[5]; [9]
  Z-AUC: 0.869
[5]; measured here: PEO4 Z-AUC
  Z-AUC: 0.504

## CC1=C(/C=C/C(C)=C/C=C/C(C)=C/C(=O)Nc2ccc(O)cc2)C(C)(C)CCC1
[5]
  Z-AUC: 0.685 (inactive)
[5]; [9]
  Z-AUC: 0.437
[5]; measured here: PEO4 Z-AUC
  Z-AUC: 0.121

## COc1ccc2c3c1OC1C[C@@H](O)C=C[C@@]31CCN(C)C2 (stereo partly drawn)
[2]
  Potency: inactive
[6]
  Potency: inactive
[3]
  Potency: inactive
[7]; [10]
  z-score: 0.657
[7]; [11]
  z-score: 0.378
[7]; [12]
  z-score: -0.117

## COc1cccc([C@@H](C)NCCCc2ccccc2Cl)c1
[2]
  Potency: inactive
[6]
  Potency: inactive
[4]
  Potency: inactive
[5]
  Z-AUC: 0.861 (inactive)
[5]; [9]
  Z-AUC: 1.12
[5]; measured here: PEO4 Z-AUC
  Z-AUC: 0.597

## O=c1cc(-c2ccccc2)oc2cc(O)cc(O)c12
[1]
  Potency: 20.9 µM (active)
[2]
  Potency: inactive
[6]
  Potency: inactive
[4]
  Potency: inactive
[5]
  Z-AUC: 1.05 (inactive)
[5]; [9]
  Z-AUC: 1.12
[5]; measured here: PEO4 Z-AUC
  Z-AUC: 1.3
[7]; [10]
  z-score: 0.364
[7]; [11]
  z-score: 0.638
[7]; [12]
  z-score: 0.538

## CC=CCC(C)C(O)C1C(=O)NC(CC)C(=O)N(C)CC(=O)N(C)C(CC(C)C)C(=O)NC(C(C)C)C(=O)N(C)C(CC(C)C)C(=O)NC(C)C(=O)NC(C)C(=O)N(C)C(CC(C)C)C(=O)N(C)C(CC(C)C)C(=O)N(C)C(C(C)C)C(=O)N1C (stereo not drawn)
[3]
  Potency: inactive

## CC(=O)OC1C(C)OC(Oc2c(-c3ccc(O)cc3)oc3cc(O)cc(O)c3c2=O)C(O)C1OC(C)=O (stereo not drawn)
[2]
  Potency: 10.5 µM (active)
[6]
  Potency: inactive
[4]
  Potency: inactive
[5]
  Z-AUC: -0.58 (inactive)
[5]; [9]
  Z-AUC: -0.801
[5]; measured here: PEO4 Z-AUC
  Z-AUC: -0.512

## CCS(=O)(=O)N1CC(CC#N)(n2cc(-c3ncnc4[nH]ccc34)cn2)C1
[1]
  Potency: 5.9 µM (active)
[4]
  Potency: 23.5 µM (active)
[5]
  Z-AUC: 0.685 (inactive)
[5]; [9]
  Z-AUC: 0.902
[5]; measured here: PEO4 Z-AUC
  Z-AUC: 0.44

## CCOc1ccc(Nc2nc(-c3c(C)nc4ccccn34)cs2)cc1
[6]
  Potency: 0.0037 µM (active)
[3]
  Potency: inactive
[4]
  Potency: inactive
[5]
  Z-AUC: -0.0903 (inactive)
[5]; [9]
  Z-AUC: -0.777
[5]; measured here: PEO4 Z-AUC
  Z-AUC: 0.137
[7]; TFE3-RCC UOK109 viability
  Potency: 0.00235 µM (active)
[7]; [10]
  z-score: -1.91
[7]; [11]
  z-score: -2.79
[7]; [12]
  z-score: -1.17

## Nc1ncnc2ccccc12
[1]
  Potency: 20.9 µM (active)
[6]
  Potency: inactive
[3]
  Potency: inactive
[4]
  Potency: inactive
[5]
  Z-AUC: -0.0198 (inactive)
[5]; [9]
  Z-AUC: 0.844
[5]; measured here: PEO4 Z-AUC
  Z-AUC: 0.705

## O=C1NC(=O)C(=Cc2cccc(C(F)(F)F)c2)S1
[2]
  Potency: 7.43 µM (active)
[6]
  Potency: inactive
[4]
  Potency: inactive

## COc1ncc(-c2ccc3nccc(-c4ccnnc4)c3c2)cc1NS(=O)(=O)c1ccc(F)cc1F
[1]
  Potency: 0.0332 µM (active)
[6]
  Potency: 0.0026 µM (active)
[5]
  Potency: 0.174 µM (active)
[5]; [9]
  Z-AUC: -2.06
[5]; measured here: PEO4 Z-AUC
  Z-AUC: -1.99
[7]; TFE3-RCC UOK109 viability
  Potency: 33.2 µM (active)
[7]; [10]
  z-score: -3.1
[7]; [11]
  z-score: -1.24
[7]; [12]
  z-score: -3.12

## c1ccc2c(-c3cnn4cc(-c5ccc(N6CCNCC6)cc5)cnc34)ccnc2c1
[1]
  Potency: 0.935 µM (active)
[5]
  Z-AUC: -0.163 (inactive)
[5]; [9]
  Z-AUC: -0.568
[5]; measured here: PEO4 Z-AUC
  Z-AUC: -0.419
[7]; TFE3-RCC UOK109 viability
  Potency: 18.7 µM (active)
[7]; [10]
  z-score: -0.898
[7]; [11]
  z-score: -1.42
[7]; [12]
  z-score: -1.11

## COc1cc(N2CCC(N3CCN(C)CC3)CC2)ccc1Nc1ncnc(Nc2ccccc2S(=O)(=O)C(C)C)n1
[1]
  Potency: 16.6 µM (active)
[5]
  Z-AUC: 0.282 (inactive)
[5]; [9]
  Z-AUC: 0.069
[5]; measured here: PEO4 Z-AUC
  Z-AUC: 0.238

## O=C(NOCC(O)CO)c1cc(Br)c(F)c(F)c1Nc1ccc(I)cc1F (stereo not drawn)
[2]
  Potency: inactive
[6]
  Potency: inactive
[5]
  Z-AUC: 0.348 (inactive)
[5]; [9]
  Z-AUC: 0.513
[5]; measured here: PEO4 Z-AUC
  Z-AUC: 0.38
